Measurements: ChEMBL document CHEMBL4513216, “Probing the Open Global Health Chemical Diversity Library for Multistage-Active Starting Points for Next-Generation Antimalarials” (ACS Infect Dis, 2020)
About 8,600 (12%) of roughly 69,000 compounds showed an effect of 50% or more. Many of the other results were omitted from the sample, so strong results are more common in it than they were.

tested on: Plasmodium berghei; test: Screen against P. berghei liver stage (PbLuc), transformed with Luciferase, at 10uM; type: functional, HepG2; conditions: tested at 10 uM

Structure (SMILES)	INHIBITION
CCN1Cc2ccccc2CC2(CCN(CC(=O)O)CC2)C1=O	37.5%
O=C(CNc1cc(F)ccc1OCC1CCCO1)N1CCOCC1 (stereo not given)	19.5%
CC(NC(=O)N1CCC(CO)CC1)c1csc2ccccc12 (stereo not given)	55.5%
CCC1c2ccsc2CCN1C(=O)NCCc1ccccn1 (stereo not given)	0%
CCc1ncc2c(n1)CN(c1cc(NC3CC3)nc(N)n1)C2	-49.6%
OCc1cn(Cc2cccc(F)c2)nn1	28.5%
CCNc1ncc(C(=O)NCc2csc(-c3ncccn3)n2)cn1	62.2%
Cn1cc(CN2CCC(Cn3cc(-c4ccccc4)nn3)CC2)cn1	48.8%
O=C(C1CC=CC1)N1C[C@H]2CN(Cc3ccncc3)C(=O)[C@H]2C1	56.6%
CN(CCCO)Cc1cc(Cl)ccc1OCC(O)CN1CCCCCC1 (stereo not given)	-50.7%
CCc1nc(CN(C(C)=O)C2CCN(Cc3csc(C)n3)C2)no1 (stereo not given)	-13.5%
COc1ccc(CN2CCc3nc4ccsc4c(=O)n3CC2)c(C)c1C	92.9%
Cc1ccc(CN2CCN(C(=O)CCc3nc(Cl)n[nH]3)CC2=O)cc1	29.4%
COCC1CC2(CCN(C(=O)c3ccco3)CC2)CN1C(C)C (stereo not given)	17.4%
CN1CCN(Cc2cn3c(n2)CNCC3)CC1	36.4%
COc1ccccc1CN(Cc1nc(C)no1)C1CC1	17.4%
O=C1N(c2ccsc2)CCC12CCCN(c1ccccn1)C2 (stereo not given)	42.1%
CCC(O)CN1CCN(C(=O)CN(C)c2ccc(Cl)cn2)CC1 (stereo not given)	3.03%
CC(=O)N[C@@H]1CN(Cc2ccco2)C[C@H]1c1ccc(C)o1	32.8%
Cc1cc2ccccc2n1CCC(=O)NCCS(C)(=O)=O	0.426%
Cc1nn(C)c2cnn(CC(=O)NCc3ccccc3F)c12	41.6%
CCCOc1ccccc1CN[C@@H]1CCC[C@H]1Cc1cc(C)no1	54.5%
CC(C)c1n[nH]c(C2CN(C(=O)c3cc4c(s3)CCC4)CCO2)n1 (stereo not given)	52.3%
CN1CCC(c2cccc(Cc3ccc(F)cc3)n2)CC1	35.8%
COc1c(Cl)cc(Cl)cc1CN1CCC(C(N)=O)C1 (stereo not given)	-11.3%
Cc1ccncc1C(=O)N1C[C@H]2CN(CC3CCC3)C[C@@]2(C(=O)O)C1	42.3%
CC(=O)N1CCCC1c1nccnc1Nc1ncccn1 (stereo not given)	-107%

Structure (SMILES)	INHIBITION
CCc1nnc2n1CCN(CC(O)c1ccc3c(c1)OCCO3)C2 (stereo not given)	22.333%
O=C1CC(c2ccncc2)C2(CCN(C(=O)NC3CC3)CC2)N1 (stereo not given)	33.4%
c1cncc(CN2CC[C@H]3O[C@@H](COCC4CCOCC4)CC[C@H]32)c1	33.4%
O=C(c1ccccn1)N1CCOC2(COCCN(Cc3cc[nH]n3)C2)C1 (stereo not given)	-95.7%
Cc1ccc(C)c(N2CCN(CC3(O)CCNC3)CC2)c1 (stereo not given)	50.5%
O=C(C1NCCc2[nH]cnc21)N1CCC2(C=Cc3ccccc32)CC1 (stereo not given)	53%
O=C(NCCCC(=O)N1Cc2ccccc2C1)NCc1ccsc1	23.5%
Cc1ccc(S(=O)(=O)N2C[C@@H]3C[C@@H](NC(=O)C(C)(C)C)[C@@H]3C2)cc1	44.9%
O=C([C@H]1CC[C@@H]2[C@@H](CCN2C2CCCC2)O1)N1CCOCC1	-3.26%
O=C(c1ccn(-c2ccccc2Cl)n1)N1CCCSCC1	-15.3%
COCCCN(CCOC)C(=O)Nc1ccccc1-n1cccn1	32.2%
CCn1cc(CN2CCC3(CC2)c2ccccc2CC3O)cn1 (stereo not given)	2.7%
Cc1cc(C[C@@H]2COC[C@H]2NCc2ccc(C)c(C)c2)on1	1.5%
COCc1ccccc1C(=O)N1CCCC1Cn1nc(C)cc1C (stereo not given)	-72.745%
Cc1cc(N2CCC(O)(C(=O)O)CC2)nc2ccccc12	32.2%
N#CCCn1nc(C(F)(F)F)c2c1CCC2	57.5%
CN(C)C(=O)N1CCC2(CC1)CCN(c1ncccn1)C2	-26.1%
Cc1nc2cc(O)nn2c(C)c1CCC(=O)N(C)Cc1ccccc1	-24.8%
CCN(Cc1noc(CC(C)C)n1)Cc1ncccc1C(=O)O	35.9%
COc1ccccc1CN1C[C@@H](F)[C@@H](OCc2nc3ccccc3[nH]2)C1	45.2%
CO[C@@H]1CCC[C@@H](NC(=O)c2cccc(F)c2)[C@H]1O	28.2%
Cc1ccc(C(NC(=O)Cc2nc3ncccn3n2)C2CC2)cc1 (stereo not given)	53.4%
Cn1ncc2c(N3CCC(F)(F)CC3)nc(-c3ccncc3)nc21	31%
O=C(CC1CC1)N1C[C@@H](O)[C@H](N2CCN(c3ccccc3)CC2)C1	30.25%
CC(NCC1=Cc2cc(Cl)ccc2OC1)c1nnc2n1CCCC2 (stereo not given)	0.139%
O=C(c1ccsc1)N1CCC2(CC1)COCCN(Cc1ccncc1)C2	25.2%
Cc1ccccc1-c1noc(CN2CCc3cncnc3C2)n1	8.195%

Structure (SMILES)	INHIBITION
Cc1nnc(CNCC2(O)CCCN(Cc3ccc(F)c(F)c3)C2=O)[nH]1 (stereo not given)	-1.33%
O=C(O)C1(Oc2cccc(F)c2)CCN(C2CCOCC2)CC1	-15.2%
COCC(=O)N1CCC(c2nc3ccc(N4CCCC4)cn3n2)CC1	-18.2%
COCCNC(=O)N1CCN(c2cc(F)ccc2F)CC1	8.7%
Cc1cc(C2CCCN2Cc2cc(=O)n(C)c(=O)n2C)no1 (stereo not given)	-10.3%
Cc1nccn1CCN1C(=O)CC2(CCCC2)CC1=O	56%
CC(=O)c1ccc(N2CCCC(CO)(Cc3ccccc3F)C2)nc1 (stereo not given)	50.3%
COCC1CN(c2ncc(F)cn2)Cc2cnn(C)c21 (stereo not given)	19.6%
C1CCc2nnc(CNc3nc(C4CC4)nc4c3CCNCC4)n2CC1	3.06%
COC1CN(C(=O)COC(C)=O)CCC(=O)N(C)c2ccccc21 (stereo not given)	20.7%
CC(Nc1nc2c(cnn2C)c(=O)[nH]1)c1ccc2c(c1)CCCC2 (stereo not given)	51%
O=C(NCC1CC1)c1cc(C2CC2)nc2onc(C3CCCNC3)c12 (stereo not given)	-3.11%
Cc1nnc(NCc2ccccc2Cl)c(C#N)c1C	49.9%
COc1cc(OC)cc(C2NC(=O)CN2Cc2ccc(Br)cc2)c1 (stereo not given)	45.6%
Cc1ccc(-c2nnc(SCC(=O)O)n2-c2ccc(C)cc2)cc1	33.5%
CN(C(=O)NC1CC1)C1CCN(c2ccc(Cl)cc2)CC1	13.9%
CCOc1ccccc1CC(=O)N1C[C@H](C2CC2)[C@@H](N)C1	2.66%
CC(C)(C)Oc1ccc(CN)c(C(F)(F)F)c1	30.8%
COC(=O)N1CCN(Cc2csc(-c3ncccn3)n2)CC1	-42.5%
Cc1ncsc1C(=O)NC1CCN(CCCC#N)CC1	33.7%
CNC(=O)[C@@]12CCO[C@@H]1CCN(S(=O)(=O)c1ccccc1F)C2	52%
CN(Cc1ccco1)[C@@H]1CN(Cc2cccnc2)[C@@H]2CCCO[C@H]12	55.5%
CNS(=O)(=O)c1ccc(CNC(=O)N(CC(C)C)C(C)C)cc1	31.2%
Cc1cccc(S(=O)(=O)NC(=O)CN(C)Cc2ccccc2)c1	55.1%
c1cnc(NCc2cncc3c2CCN(CC2CC2)C3)nc1	48.4%
CCOC1CCCN(C(=O)CCOc2ccc(C)cc2OC)C1 (stereo not given)	8.59%
Cc1nc(C)n(CC2CCCN(Cc3nc(C4CC4)no3)C2)n1 (stereo not given)	60.6%

Structure (SMILES)	INHIBITION
Cc1nc(COc2ccc(OC3CCCCNC3=O)cc2)oc1C (stereo not given)	64.9%
Cc1cc(C(=O)Nc2ccc(-c3nnc(N(C)C)o3)cc2)oc1C	22.1%
CC(C)c1nc(CN2CCN(C(=O)OC(C)(C)C)C(C)C2)no1 (stereo not given)	-9.35%
COCCN1CCc2ncnc(N(C)C)c2CC1	33.5%
O=C(NCCn1ccc(-c2ccccn2)n1)c1ccncc1	31.2%
CCOC(=O)c1sc2ccsc2c1CN	0.938%
CNC(=O)CN([C@H]1C[C@H]2CCOC[C@H]2C1)S(=O)(=O)c1ccccc1	19.2%
CCCc1nnsc1C(=O)N1CCN(CC(O)c2ccco2)CC1 (stereo not given)	7.85%
CN(C)c1ccc(C(=O)NCc2ccc(N3CCOCC3)cc2)cn1	12%
Cn1nc(COCC2CC2)c2c1CCN(Cc1ccco1)C2	-12.2%
Cc1ccoc1C1=NNC(=CN2CCn3c(nnc3C3CC3)C2)O1	5.97%
CC(NC(=O)NCCCc1n[nH]c(N)c1C#N)c1ccc(F)cc1 (stereo not given)	-25.8%
c1cc(CN2Cc3nnn(CC4CC4)c3C(COCC3CC3)C2)co1 (stereo not given)	29.6%
Cc1cc(C)n(CC2CCCN2CC(=O)Nc2cc(C(C)C)no2)n1 (stereo not given)	-6.44%
CCCNC(=O)CN1CCCC1c1nc(Cc2ccc(F)cc2)no1 (stereo not given)	47.4%
CC(C)C[C@@H](CO)n1cc(-c2cncnc2)nn1	28.4%
CCCN(C)CC1CCN(c2ncc(Br)cn2)C1 (stereo not given)	68%
CSc1ccc(C2CC(=O)Nc3c2c(=O)[nH]n3C(C)C)cc1 (stereo not given)	19.8%
c1cc(CN2CCOCC3(CCN(CC4CCOCC4)CC3)C2)ccn1	39.2%
Cc1ccc2c(ccn2CCC(=O)NC[C@@H]2CCCN3CCCC[C@H]23)c1	-3.95%
Cc1ccc2cccc(S(=O)(=O)N(C)CC3CCN(C)C3)c2n1 (stereo not given)	16%
CSC(C)C(=O)N1CCCN(Cc2cnn(C(C)C)c2)CC1 (stereo not given)	-19.9%
COc1ccccc1-c1noc(CNc2ccc(F)cc2OCCO)n1	13.7%
O=C1OCCCN1Cc1nc(-c2ccncc2)no1	36.5%
